Source: PubChem BioAssay
GLP1R inv ag: inverse agonists of human GLP-1 receptor. AID 624417. HEK293 GLP-1R CRE-luciferase, luminescence, 24 h; GLP-1R form is constitutively active. Potency, µM (titrated, usually from 38.3 µM), for inactives: at the top dose activity change, negative = inhibition, usual class: inhibitors. 1.6% of 410,000 active. P43220; note: % is set by controls: 0 for no effect and ±100 for the full control effect; nearly all actives have a fitted effect of over 55% in size
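Assay principle: reduced luminescence from a cAMP-responsive reporter in HEK293 cells co-expressing a constitutively active GLP-1R. Conditions: 24 hr compound incubation, 37 deg C, 5% CO2.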
GLP1R ag: agonists of human GLP-1 receptor. Potency, µM (highest dose often 45.6 µM), without a hit: top-dose activation, hits mostly activators. 0.007% of 380,000 active. P43220. HEK293 GLP-1R CRE-luciferase, luminescence, 4-6 h; cells express a hypersensitive GLP-1R form; note: % of control where 0% means no effect
HEK293 tox: cytotoxicity counter-screen for GLP-1 receptor inverse agonists. HEK293 cAMP-luciferase reporter cells, luminescence, 24 h. Potency, µM (titrated, usually from 38.3 µM), without a hit: at the highest dose activity change, negative = inhibition, usual class: inhibitors. 0.13% of 410,000 active;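 note: loss of luciferase light is scored as toxicity; % is set by controls: 0 for no effect and ±100 for the full control effect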
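Here, cytotoxicity is scored as loss of luminescence. The MLSMR collection was tested on cells seeded in medium containing 10% Nu serum, with a 24 hr compound exposure preceded by 12 hours of culture.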
PTHR1 ag: agonists of human PTHR1 parathyroid hormone receptor | Q03431 | HEK293 GP2 PTHR1 cells, GloSensor cAMP luminescence, 1 h | Potency, µM (top dose mostly 115 µM), for the others: top-dose activation, usual class: activators | 0.075% of 410,000 active | AID 743266; note: nearly all actives have a fitted effect of over 55% in size
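HEK-293-derived GP2 cells expressing PTHR1 and a GloSensor cAMP reporter, 3,000/well, plated overnight, given luciferin plus IBMX (each 0.5 mM as added) for 1 h at 37 °C, then compound for 1 h at 37 °C. Luminescence was read after 15 min at room temperature.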
The depositor's hits bear a star; i = inactive; u = inconclusive; x = not tested or not shown; [ ] = another dose, or the depositor's remark. The list is not random: actives were taken first. Their share in the collection is about 1.7%. Calls come from the whole dose curve; as a rule, active = well fitted curve in the direction sought with a large enough effect; inconclusive = small, poorly fitted or top-dose-only effect, or another doubt; inactive = no such curve, though single readings can be large; an effect the other way counts as inactive or inconclusive. Potency is the fitted concentration of half-maximal effect.

SMILES	GLP1R inv ag	GLP1R ag	HEK293 tox	PTHR1 ag
C#CCN(C)[C@H](C)Cc1ccccc1	9%	-1%	6%	-17%
c1ccc(CCN2CCC(N3CCN(c4ccccc4)CC3)CC2)cc1	1%	14%	4%	12%[57.5 µM]
O=Cc1cn(Cc2ccc([N+](=O)[O-])cc2)c2ccccc12	2.2µM*	-1%	-17%	i
COc1cc2c(cc1O)[C@@H]1Cc3ccc(OC)c(O)c3CN1CC2	10µM*	-4%	u	i
COC(=O)[C@]1(C)C[C@H]1[C@H](NP(=O)(c1ccccc1)c1ccccc1)c1ccccc1	-26%	-5%	-8%	i
CN[C@H](C)Cc1ccccc1	x	15%[96 µM]	x	x
COc1ccc(CN2Cc3cnnn3-c3ccccc3C2C#N)cc1 (stereo unspecified)	2.8µM*	-13%	u	-95%
Fc1ccc(C(OCCN2CCCC2)c2ccc(Br)cc2)cc1 (stereo unspecified)	5.6µM*	3%	u	-2%
O=C(Nc1ccc(Oc2ccccc2)cc1)c1ccc(F)c(S(=O)(=O)N2CCN(c3cccc(Cl)c3)CC2)c1	u	x	-1%	-30%
O=c1c(C=NCc2cccs2)c(O)n(C2CCCCC2)c(=O)n1C1CCCCC1	u	-2%	13%	i
CCN(CC)CCNCC(=O)Nc1ccc(Cl)cc1C(=O)c1ccccc1	u	-2%	-4%	i
Fc1ccc([C@@H]2CCNC[C@H]2COc2ccc3c(c2)OCO3)cc1	8.9µM*	-6%	u	-11%
Cn1c(SSc2ccc(-c3cccnc3)n2C)ccc1-c1cccnc1	u	8%	u	-1%
CCc1nc2c(OCc3ccc(C(F)(F)F)cc3)cccn2c1N(C)C(=O)C(C)C	u	2%	2%	-41%
Cc1ccc(N2CCN(C(=O)C3CCC(CNS(=O)(=O)c4ccc(Br)s4)CC3)CC2C)cc1 (stereo unspecified)	u	x	-8%	-21%
Cc1nc2ccccc2c(=O)n1-c1ccccc1Cl	x	23%[96 µM]	x	x
CCC(C)NC(=O)c1c(N)n(CC2CCCO2)c2nc3ccccc3nc12 (stereo unspecified)	7.9µM*	11%	i	-1%
CCCCC(=O)NC(=S)Nc1nnn(CCC)n1	11µM*	3%	u	i
CN(C)C1(c2nnnn2CCOC(=O)Nc2ccc(Cl)cc2)CCCCC1	7.1µM*	2%	-17%	-15%[57.5 µM]
CC(C)N1CC=C(c2c[nH]c3ccccc23)CC1	u	-18%	-18%	-19%[57.5 µM]
O=C(NC(c1ccc(F)cc1)c1ccc2ccccc2n1)C1CCN(CCOc2ccc(Cl)cc2)CC1 (stereo unspecified)	6.3µM*	-6%	u	-14%
CC(=O)Nc1cnc(-c2ccccc2O)cn1	u	4%	-5%	i
O=c1[nH]c(=O)n(Cc2ccc(F)cc2)c(O)c1/C=N/Nc1ccccc1	4.5µM*	0%	0%	-8%
O=C(COc1ccc2ccccc2c1)N1CCN(CC2CC3C=CC2C3)CC1 (stereo unspecified)	8.9µM*	-1%	-2%	-16%[57.5 µM]
O=C(CCl)c1ccc(Oc2ccc(C(=O)CCl)cc2)cc1	x	0%	x	x
SMILES	GLP1R inv ag	GLP1R ag	HEK293 tox	PTHR1 ag
COc1ccc(-c2cnnn2-c2ccc(NC(=O)c3ccc(S(=O)(=O)N(C)C)cc3)cc2)cc1	0%	x	-4%	-51%
Cc1c(P(=S)(c2ccccc2)c2ccccc2)[n+]2ccccc2n1CCc1ccccc1	x	-3%	x	-86%
Cc1cccc(C)c1NC(=O)C(c1ccccc1F)n1c(=O)c(-c2cc3ccccc3[nH]2)nc2ccccc21 (stereo unspecified)	u	x	i	-22%
Cc1ccc(/C(CSc2nccn2-c2ncc(C(F)(F)F)cc2Cl)=N\O)cc1	3.5µM*	5%	4%	-33%[57.5 µM]
CCOC(=O)Nc1ccc2c3c(cccc13)-c1ccccc1-2	u	1%	336%	i
CCOc1cccc(CC(=O)NCc2ccc3c(c2)CCN3C(=O)c2cccc(C)c2)c1OCC	9%	1%	-8%	-31%
Cc1ccccc1C(O)(Cc1ccccc1)C1CN2CCC1CC2 (stereo unspecified)	0.79µM*	-1%	u	-7%
COc1ccccc1CN1CCN(C(=O)COc2ccc3ccccc3c2)CC1	10µM*	-4%	2%	-7%
